Laboratory results from PubChem BioAssay AID2717 (Broad Institute, 2010).
The whole screen tested about 300,000 compounds, of which about 3,200 (1.1%) were called active. The sample holds actives, similar compounds and a random draw of the others, so the mix is not that of the screen. Values without a mark were called inactive. Rule as the data show it: active = inhibition above about 75%; inconclusive = no clear call, values can overlap the other calls; inactive = below that; tested in HMLE shEcad cells.

Assay: growth suppression of cancer stem-like cells – cell-based, luminescence, primary screen (AID 2717)
Conditions: cancer stem cell-like cells viability, at 7.5 µM, active compounds read high

Structure (SMILES)	inhibition
O=C(NNC(=O)c1cccc(S(=O)(=O)Nc2ccc(Cl)cc2)c1)c1ccc(=O)[nH]c1	-9.6%
Cc1ccc(Nc2c3c(nc4ccccc24)CCC3)cc1	2.02%
Cc1cccc(N(C)C(=O)c2cc3c(=O)[nH]c4ccc(C)cc4c3s2)c1	80.5% (active)
COc1ccccc1-c1sc2ccccc2c1-c1ccc(C(C)=O)cc1	29.6%
CC1=NN(c2ccc(Cl)c(C(=O)O)c2)C(=O)/C1=C/c1ccc(-c2ccccc2[N+](=O)[O-])o1	12.7%
CNC[C@H]1Oc2c(NC(=O)C3CCCCC3)cccc2C(=O)N([C@H](C)CO)C[C@@H]1C	1.2%
C=CCCC(=O)Nc1nc(C)c(-c2csc(Nc3ccc(Cl)cc3)n2)s1	99% (active)
NC(=O)NC(=O)CSc1nc2cc([N+](=O)[O-])ccc2n1-c1cccc(C(F)(F)F)c1	84.3% (active)
O=C(COC(=O)c1cccs1)Nc1ccccc1Cl	-12.7%
CN(CCc1ccccc1)C(=O)c1cccc(NC(=O)Cc2ccc([N+](=O)[O-])cc2)c1	-6.88%
COc1ccc(NC(=O)c2cc(-c3ccc(C)cc3)on2)cc1	11.2%
CCN(c1ccccc1)S(=O)(=O)c1ccc(C(=O)Nc2ccccc2OC)cc1	16.8%
O=C1NC(=Nc2ccc(Cl)cc2)SC1Cc1cccc(Cl)c1Cl (centres undefined)	76.5% (active)
CC(OC(=O)/C=C/c1ccccc1)C(=O)Nc1ccc(C(N)=O)cc1 (centres undefined)	-9.55%
Cc1ccc2c(c1)C1C[N+](C)(CC(=O)c3ccccc3)CCC1N2C(=O)c1ccccc1Cl (centres undefined)	-11.4%
CCCCCCOc1ccc(OC(=O)c2cccnc2)cc1	86.1% (active)
O=C(CCc1ccc(S(=O)(=O)N2CCOCC2)cc1)OCC(=O)c1ccc(Br)cc1	7.19%
CC(=O)C(CC(=O)N1CCCC1)C(=O)Nc1ccc(Cl)cc1 (centres undefined)	-5.74%
CC(C)(C)OC(=O)NCCCCCNC(=O)c1[nH]cnc1C(=O)Nc1nccs1	0.813%
Cc1ccc(NC(=O)c2cccc(S(=O)(=O)N3CCCc4ccccc43)c2)nc1	0.233%
O=C(CC1NCCNC1=O)Nc1ccc(Oc2ccccc2)cc1 (centres undefined)	52.9%
O=C(CN1C(=O)NC2(CCCC2)C1=O)Nc1cc(C(F)(F)F)ccc1N1CCOCC1	-16.7%
CCOc1ccccc1Nc1nnc(SCC(=O)NCC2CCCO2)s1 (centres undefined)	-6.96%

Structure (SMILES)	inhibition
O=C(Nc1cccc(S(=O)(=O)NC2=NCCC2)c1)c1ccc(F)cc1F	17.5%
Cc1cccc(OCC(=O)NCC(=O)N/N=C/c2ccc(N(C)C)cc2)c1	4.13%
COc1ccc2c(CC(=O)NNC(=O)c3ccccc3F)coc2c1	-7.08%
COc1cc(/C=C(\C#N)c2nc3ccccc3[nH]2)ccc1O	33.3%
N#Cc1ccc(CN2CCN(CC(=O)Nc3ccccc3C(=O)NC3CC3)CC2)cc1	-9.82%
COCC(C)n1c(SCC(=O)NC2CCCCC2C)nc2ccccc2c1=O (centres undefined)	4.54%
O=c1cc(N2CCCCC2)c(-c2ccccc2)nn1Cc1cccc(F)c1	76.4% (active)
Cc1ccc2nc(-c3cccnc3)c(NC3CCCC3)n2c1	-4.39%
CC1(C)C=Cc2c(ccc3c2OC[C@@H](c2ccc(O)cc2O)C3)O1	90% (active)
O=C(NCCC1=CCCCC1)c1ccc(-n2cncn2)cc1	-10.8%
Clc1ccc(CN2CCN(/N=C/c3cccnc3)CC2)cc1	3.75%
CCOc1ccccc1Nc1ccc2nonc2c1[N+](=O)[O-]	-3.74%
COc1ccc(N(CCC(=O)NCCc2ccccc2)S(=O)(=O)c2ccc(C)cc2C)cc1	0.378%
O=C(CSc1nnc(-c2ccncc2)o1)Nc1cccc(Cl)c1	7.36%
O=C(O)c1cccc(S(=O)(=O)Nc2ccc(O)cc2Sc2nc3ccccc3s2)c1	-15.7%
O=C(N/N=C/c1cccc([N+](=O)[O-])c1)c1ccncc1	0.983%
CCCc1cc(=O)[nH]c(SCC(=O)Nc2ccc(C(=O)Nc3ccccc3OC)cc2)n1	-1.96%
CCOC(=O)N/N=C/c1cn(Cc2ccccc2Cl)c2ccccc12	7.15%
N#Cc1c(-c2ccccc2)nc(SCc2ccc([N+](=O)[O-])cc2)[nH]c1=O	3.97%
COc1ccc(C=Nc2cccc3ncccc23)cc1	-1.64%
C=CCC[C@@H](Cc1ccc(F)cc1)C(=O)OC[C@@H](C)NC(=O)[C@H](CC=C)CC(=O)N(CCO)Cc1ccccc1	-1.95%
CN1CCN(C(=O)c2ccc(-c3ccc(Br)cc3)o2)CC1	44%
Oc1ccc(/C=N/Nc2nc(-c3ccccc3F)nc3ccccc23)c(O)c1	123% (active)

Structure (SMILES)	inhibition
CCN(C(=O)CSc1cccc[n+]1[O-])c1ccccc1	7%
C/C(N)=C(/C#N)C(=O)COC(=O)c1cc(-c2ccc(C)cc2)nc2ccccc12	101% (active)
Fc1ccc(/C=N/Nc2nc(-c3cccnc3)nc3ccccc23)cc1	5.78%
CN(C(=O)CSc1cccc[n+]1[O-])C1CCCCC1	-18.5%
Cc1ccc(-c2nc3ccccc3[nH]2)cc1NC(=O)c1sc2ccccc2c1Cl	6.88%
CCOC(=O)c1c(-c2ccccc2)oc2cc(Br)c(O)c(C=O)c12	100% (active)
OC(CNCC1CCCO1)Cn1c2ccc(Br)cc2c2cc(Br)ccc21 (centres undefined)	116% (active)
COc1ccccc1N1CCN(C(=O)CSc2ncnc3c2cnn3-c2ccc(C)c(C)c2)CC1	75.8% (active)
CSc1ncc(Cl)c(C(=O)Nc2cc(C)ccc2C)n1	4.07%
CCN(CC)c1ccc(/C=N/NC(=O)c2cnccn2)c(O)c1	102% (active)
O=c1ccc2c(-c3ccccc3S(=O)(=O)O)c3ccc(O)c(O)c3oc-2c1O	25.4%
COc1cc(OC)cc(C(=O)NCC(=O)OCC(=O)NC(C)CCc2ccccc2)c1 (centres undefined)	-13.2%
COc1ccc(N2CCN(C(CNS(=O)(=O)c3ccc(C)cc3)c3ccccc3)CC2)cc1 (centres undefined)	20.2%
COc1ccc(NS(=O)(=O)c2ccc(NC(=S)NC(=O)/C=C/c3ccc(C)cc3)cc2)nn1	9.35%
CCOC(=O)CSC1=C(C#N)C(c2ccco2)C(C(=O)OCc2ccccc2)=C(C)N1 (centres undefined)	-3.25%
COc1cc(/C=C/C(=O)OCC(=O)NC2CC2)cc(OC)c1OC	1.1%
O=C(Nc1cc(S(=O)(=O)N2CCOCC2)ccc1N1CCOCC1)c1c(F)cccc1Cl	-17.5%
O=C(COC(=O)c1ccc(F)c(S(=O)(=O)N2CCOCC2)c1)NCc1ccc2c(c1)OCO2	8.38%
COCCCNC(=O)CC1C[C@H](C(=O)N2CCCCC2)[C@@]2(CCc3ccccc3)c3[nH]c4ccccc4c3CCN2C1=O (some centres undefined)	-19.5%
COc1ccccc1OCc1nc2ccccc2s1	5.53%
CCCCCCC(=O)Nc1nc(C)c(-c2csc(Nc3cc(Cl)ccc3OC)n2)s1	5.64%
Cc1ccc(NC(=O)c2ccc(Cl)nc2)cc1S(=O)(=O)N1CCOCC1	33.6%
O=C(COC(=O)/C=C/c1cccc(Cl)c1)NCc1cccs1	2.73%

Structure (SMILES)	inhibition
O=C(Nc1cc(S(=O)(=O)N2CCCCC2)ccc1Cl)C1COc2ccccc2O1 (centres undefined)	-13.5%
CC1CCCCC12NC(=O)N(CC(=O)OCc1c(F)cccc1Cl)C2=O (centres undefined)	-8.77%
O=C(CSc1nccn1-c1cccc(F)c1)NC1CCCC1	-0.605%
C/C(N)=C(/C#N)C(=O)COC(=O)c1cc(-c2ccccc2)nc2ccc(Br)cc12	-0.788%
Cc1sc2ncnc(N3CCC(C(=O)Nc4ccc(F)cc4Cl)CC3)c2c1C	4.03%
COc1cc(/C=C/C(=O)OCC(=O)NCCCc2ccccc2)ccc1O	14.6%
CNC(=S)N/N=C/c1cn(Cc2ccc(C)cc2)c2ccccc12	109% (active)
CCc1c(C)sc(NC(=O)/C=C/c2ccc3c(c2)OCO3)c1C(=O)OC	96.5% (active)
Cc1ccc(-c2csc(-c3c[nH]c4ccccc34)n2)cc1	0.177%
O=C(CCCO)N/N=C/c1cc(Br)ccc1O	-5.24%
COc1cccc(/C=N/Nc2cc(C)nc(-c3ccccc3O)n2)c1O	12.2%
Cc1ccc(C(=O)NCC(=O)NC2CC2)cc1	-14.8%
COc1ccc(C(=O)NCc2ccccc2C)cc1S(=O)(=O)NC1CCCC1	0.604%
CCC(=O)NC(Nc1nc2ccc(C)cc2s1)(C(=O)OC)C(F)(F)F (centres undefined)	6%
NC(=O)CC(NC(=O)Cc1ccc(Br)cc1)c1ccc(NC2CC3CCC2C3)c([N+](=O)[O-])c1 (centres undefined)	85% (active)
Oc1ccccc1C1=NN(c2ccccc2)C(c2ccccc2)C1 (centres undefined)	84.6% (active)
CC(C)(C)OC(=O)C[C@@H]1C/C=C\C[C@@H](CC(=O)N[C@H](CO)Cc2ccccc2)C(=O)NCCOC1=O	-6.88%
CC1(C)Cc2ccccc2/C(=C/C(=O)c2ccccc2)N1	78.5% (active)
CC(=O)Nc1cccc(Nc2nc(-c3cccs3)nc3ccccc23)c1	33.9%
CCOC(=O)N1CCN(C(c2cccnc2)c2ccc3cccnc3c2O)CC1 (centres undefined)	30.6%
